RE007 growth inh – qHTS Assay for Inhibitors of the HIV-1 protein Vpr; Potency, µM (series often up to 92.2 µM), for inactives: at the highest dose activity change, negative = less growth, most hits filed as inhibitors; AID 651644, 2012; S. pombe RE007 Vpr strain, BacTiter-Glo ATP luminescence, 24 h; 0.21% of 360,000 active; active means well fitted falling curve with a large enough effect; inconclusive means small, poorly fitted or top-dose-only effect; inactive means no such curve, though single readings can be large or run the other way; further: nearly all actives have a fitted effect of over 50% in size
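Fission yeast strain RE007, carrying one chromosomally integrated HIV-1 vpr copy, was seeded at OD 0.01 in PMG+AL medium with 23 nL pinned compound. After 24 h at 30 °C and 99% humidity, viability was read by BacTiter-Glo luminescence.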
AMA1-RON2 inh – qHTS for Inhibitors of AMA1-RON; Towards Development of Antimalarial Drug Lead: Primary Screen; Plasmodium falciparum AMA1 (3D7) - RON2 peptide interaction; AlphaScreen AMA1-biotinylated RON2 peptide binding; Potency, µM (series often up to 58.2 µM), inactives show at the highest dose activity change, negative = inhibition, actives largely listed as inhibitors; 0.2% of 360,000 active;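 further: 0% = vehicle wells and -100% = peptide control; nearly all actives have a fitted effect of over 45% in size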
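AMA1 (3D7) with his tag at 25 nM final met compounds first, then biotinylated RON2 peptide at 25 nM; detection used donor plus acceptor beads, 10 µg/mL apiece, read by AlphaScreen after 30 min at room temperature.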
TbPYK inhibitor – qHTS of Trypanosoma Brucei Inhibitors; pyruvate kinase (Trypanosoma brucei), Q57TT1; TbPYK enzyme, Kinase-Glo Plus ATP luminescence, 45 min; Potency, µM (doses to about 76.8 µM), without a hit: at the highest dose activity, negative = inhibition, most hits filed as inhibitors; 0.12% of 410,000 active; AID 624173, 2012; further: nearly all actives have a fitted effect of over 50% in size
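Quantitative HTS: titrated library compounds versus trypanosomal pyruvate kinase in TEA buffer (pH 7.2) containing KCl, MgCl2, BSA and Tween-20. Reactions were initiated with ADP, 130 uM final. Kinase-Glo Plus luminescence was read after 45 min at RT.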
LmPK inhibitor – qHTS Assay for Inhibitors of Leishmania Mexicana Pyruvate Kinase (LmPK); AID 1721, 2009; Potency, µM (doses to about 57.5 µM), inactives show at the highest dose activity change, negative = inhibition, hits mostly inhibitors; Q27686; 0.37% of 290,000 active; purified LmPK, Kinase-Glo ATP luminescence, 1 h
Target sequence (Q27686 whole entry, looked up): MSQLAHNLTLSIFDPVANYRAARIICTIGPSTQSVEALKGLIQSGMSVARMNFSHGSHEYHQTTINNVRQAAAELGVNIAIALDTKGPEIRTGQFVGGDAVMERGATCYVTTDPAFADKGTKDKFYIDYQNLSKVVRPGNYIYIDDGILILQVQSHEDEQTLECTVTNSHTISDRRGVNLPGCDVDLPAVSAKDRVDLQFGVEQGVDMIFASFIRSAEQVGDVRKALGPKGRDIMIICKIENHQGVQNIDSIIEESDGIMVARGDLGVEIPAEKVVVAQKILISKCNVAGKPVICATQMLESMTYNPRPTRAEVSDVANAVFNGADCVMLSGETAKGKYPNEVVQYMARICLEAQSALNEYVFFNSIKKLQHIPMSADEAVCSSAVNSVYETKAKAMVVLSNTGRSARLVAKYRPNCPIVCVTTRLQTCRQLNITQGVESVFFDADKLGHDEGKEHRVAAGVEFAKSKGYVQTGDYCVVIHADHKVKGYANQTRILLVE
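Kinase-Glo luminescence read after 1 h RT reaction of 0.1 nM LmPK with 0.5 mM PEP and 0.1 mM ADP. Activity scaled between uninhibited and enzyme-free controls.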
* marks the source's active call; other numbers are inactive results; ? = inconclusive; . = no result given; [ ] = another dose, or the depositor's remark. An excerpt weighted towards active compounds, which were near 0.68% of everything screened. Unless noted, the call rests on the fitted dose curve; in most records, active means well fitted curve in the direction sought with a large enough effect; inconclusive means small, poorly fitted or top-dose-only effect, or another doubt; inactive means no such curve, though single readings can be large; an effect the other way counts as inactive or inconclusive. Unless noted, on the % scale 0 is the no-effect control and ±100 the full control effect; potency means the concentration at half of the fitted maximal effect.

SMILES | RE007 growth inh | AMA1-RON2 inh | TbPYK inhibitor | LmPK inhibitor
CN(C)c1ccc(C(=O)OCC(=O)NC2CCCCCC2)cc1 | 2% | 1% | -2% | 2%
CCN1C(=O)/C(=C2/C=Cc3ccccc3N2CC)SC1=S | 6% | 10µM* | -12% | -3%
COc1cc(C(CCN2CCOCC2)c2c(OC)cc(OC)c3c2OC(=O)CC3c2ccc(N(C)C)cc2)cc(OC)c1OC (stereo not given) | -17% | 20µM* | -6% | 0%
CCn1c(/C=C/c2ccccc2)nc2ccccc21 | ? | 24% | -7% | 22µM*
S=c1[nH]nc2ccc3ccccc3n12 | -10% | 110% | 7.1µM* | .
Cn1ccc(C(=O)N/N=C/c2c[nH]c3ccccc23)n1 | 0% | -1% | 2% | 0%
CCOc1cc(/C=N/Nc2nn3cnnc3c3ccccc23)ccc1O | -7% | 59% | 0% | 16µM*
O=C(/C=C/c1ccccc1[N+](=O)[O-])c1ccccc1Br | 28µM* | ? | 5% | -2%
CN(C)S(=O)(=O)N1C(=O)c2ccccc2C1=O | 3% | -3% | 0% | 28µM*
CCCCC(CC)C(=O)NCC(C)NC(=O)C(CC)CCCC (stereo not given) | 5% | -8% | -9% | 2%
CCCc1c(O)nc(SC2CC(=O)N(c3ccc(C)c(Cl)c3)C2=O)[nH]c1=O (stereo not given) | ? | 70% | 1% | .
COc1ccc(OC)c(-n2c(-c3ccc(C)cc3)n[nH]c2=S)c1 | -1% | 44% | ? | 2.5µM*
O=C1CC(N2CCC(c3nc4ccccc4o3)CC2)C(=O)N1c1ccc(Cl)c(C(F)(F)F)c1 (stereo not given) | 28µM* | -5% | -3% | 0%
CCOC(=O)/C=C(\C)Sc1cc(O)c2ccccc2c1O | 63µM* | -16% | 7.1µM* | 10µM*
COCCCn1c(C23CC4CC(CC(C4)C2)C3)n[nH]c1=S | 10% | 68% | ? | -9%
O=S(=O)(c1ccc(Cl)cc1)N1CCN(Cc2c[nH]c3ccccc23)CC1 | 0%[3.69 µM] | 2% | . | 7%
FC1(F)C(F)(F)C(F)(F)C2(F)C(F)(F)C(F)(F)C(F)(F)C(F)(F)C2(F)C1(F)F (stereo not given) | . | . | -3% | .
O=C(OCCn1cncn1)c1cc2ccccc2oc1=O | 3% | -13% | -8% | -2%
COC(=O)c1c(C)c2c(C)cc3ccccn3c-2c1C(=O)OC | -1% | -25% | -3% | 0%
COc1ccc(C2CC(=O)Oc3c(C(CCN4CCN(c5ccccc5)CC4)c4ccc(N(C)C)cc4)c(OC)cc(OC)c32)cc1 (stereo not given) | -16% | 11µM* | 2% | 3%
Cc1ccc(O)c(N=Nc2nccs2)c1 | 18µM* | -15% | -21% | .
CS(=O)(=O)c1ccc2nc(NC(=O)c3ccco3)sc2c1 | -17% | -3% | -11% | ?
CCc1ccn2cc(-c3cc(-c4ccccc4)no3)nc2c1 | -18% | -8% | -7% | 16µM*
Cc1c(Cl)cnc(NC(=O)COC(=O)c2cccc(S(=O)(=O)N3CCc4ccccc4C3)c2)c1Cl | -9% | 13% | 5% | -1%
Cc1ccc2oc(C(=O)N(Cc3ccc(N(C)C)cc3)CC3CCCO3)c(C)c2c1 (stereo not given) | 13% | 18µM* | -8% | -3%
SMILES | RE007 growth inh | AMA1-RON2 inh | TbPYK inhibitor | LmPK inhibitor
CN(C)c1ccc2nc3ccc(=[N+](C)C)cc-3sc2c1 | ? | 22% | ? | -26%
O=C(O[C@@H]1OC2COC(=O)c3cc(O)c(O)c(O)c3-c3c(cc(O)c(O)c3O)C(=O)O[C@@H]([C@H]1O)[C@@H]2O)c1cc(O)c(O)c(O)c1 | 3% | 2.5µM* | ? | -28%
CCCCCCn1c(-c2cccs2)n[nH]c1=S | -9% | 37% | 2.8µM* | -29%
c1c2c(cc3sc(N4CCOCC4)nc13)OCO2 | ? | -20% | ? | 16µM*
CCn1nc(-c2ccccc2)nc2c(=O)n(C)c(=O)nc1-2 | 25µM* | -1% | -5% | 1%
CCn1cc(CN2CCCC(C(=O)Nc3cccc(-c4cc5ccccc5[nH]4)c3)C2)c(C)n1 (stereo not given) | 13% | -13% | 0% | 1%
COc1ccc(-c2ccc(C(=O)NCc3ccco3)c3occc23)c(C)c1 | 10%[18.4 µM] | -19% | 0% | .
O=C1CC(N2CCN(Cc3ccccc3)CC2)C(=O)N1c1ccccc1 (stereo not given) | -5% | -1% | 3% | 2%
COc1ccc(C2CC(=O)Oc3c(C(CCN4CCOCC4)c4cc(OC)c(OC)c(OC)c4)c(OC)cc(OC)c32)cc1 (stereo not given) | -11% | -20% | 4% | 9%
O=C(/C(=C/O)N=Nc1ccc(Cl)cc1)c1ccncc1 | 20µM* | -30% | 8% | -2%
CN(C)c1ccc(N=Nc2ccccc2C(=O)OCC(=O)NC2CCCC2)cc1 | -10% | 7.9µM* | -20% | -8%
Cc1nccn1CCC(=O)O | -8% | 0% | 5% | 0%
CC(C)c1ccc(Nc2nnc(SC3CCOC3=O)s2)cc1 (stereo not given) | 0% | -2% | -5% | 2%
Cc1cccc(N2C(=O)CC(Sc3nc(C)cc(C)n3)C2=O)c1 (stereo not given) | -7% | -17% | -7% | -2%
COc1cc(/C=N/Nc2nn3cnnc3c3ccccc23)ccc1O | -15% | 36% | -18% | 7.9µM*
Cc1ccc(C(=O)Nc2ncc(C)s2)o1 | -18% | 15% | -21% | 13µM*
CCN(CC)CCCC(C)Nc1c2ccc(Cl)cc2nc2ccc(OC)cc12 (stereo not given) | . | . | . | 1%
COC(=O)c1cccc(NC(=O)C2C3CCC(C3)C2C(=O)O)c1 (stereo not given) | -3% | 4% | -3% | 1%
Cc1ccccc1NC(=O)COC(=O)c1cc[n+]([O-])cc1 | 2% | 13% | -2% | .
Nc1c(Br)cc2oc(-c3ccccc3)nc2c1Br | 11% | -11% | 0% | -4%
O=C(COc1ccc(Cl)cc1Cl)Nc1nc2n(n1)C(c1ccccc1)CC(=O)N2 (stereo not given) | 1% | 2% | -2% | -6%
COc1ccc(-c2cc(C(=O)Oc3ccc(C)cc3)c3ccccc3n2)cc1 | . | . | 1% | .
Cc1ccc2nc(-c3ccccn3)[nH]c2c1 | ? | 17% | ? | 22µM*
CN1C(=O)/C(=C2/C=Cc3ccccc3N2CCCS(=O)(=O)O)SC1=S | -23% | 2% | 3% | ?
Brc1ccc(-c2nc(-c3ccccn3)no2)o1 | ? | 10% | -13% | 32µM*
SMILES | RE007 growth inh | AMA1-RON2 inh | TbPYK inhibitor | LmPK inhibitor
CC(=O)Nc1ccc(N/C=C/C(=O)c2ccccc2)cc1 | ? | -9% | 2% | -8%
CCN(CCCNc1cc2c(c(N)c1S(=O)(=O)O)C(=O)c1ccccc1C2=O)c1ccccc1 | ? | 14µM* | -30% | .
Cc1ncoc1C(=O)Nc1ccc2c(c1)OCCO2 | -12% | 4% | -29% | 16µM*
CCC(C)n1c(-c2cccc(S(=O)(=O)N3CCOCC3)c2)n[nH]c1=S (stereo not given) | -3% | 79% | 7.1µM* | .
COc1ccc(NCc2nnc(SCc3ccc(Cl)cc3)n2-c2ccccc2)cc1 | -6% | 20µM* | 2% | -2%
COc1cc(C(=O)N(Cc2ccc(N(C)C)cc2)CC2CCCO2)cc(OC)c1OC (stereo not given) | . | . | -3% | .
O=C1CCCC2=C1C(c1ccc(Br)cc1)c1c([nH]c(=S)[nH]c1=O)N2 (stereo not given) | 36% | 60% | -28% | -2%
Cn1cc(C(=O)c2ccccc2)cc1-c1nc2ccccc2n1C | -3% | -4% | -2% | 5%
COc1ccc(C(=O)Nc2ccc(N3CCOCC3)cc2)cc1OC | ? | 5% | -31% | 16µM*
CC(=O)Oc1cc(C(=O)OCC(=O)NC23CC4CC(CC(C4)C2)C3)cc(OC(C)=O)c1OC(C)=O | -12% | 20µM* | -15% | .
CCN1C(=O)[C@H]2[C@@H](c3ccc(SC4CCCCC4)c(OC)c3)N3CCCC[C@@]3(C(=O)OC)[C@H]2C1=O | 1% | -20% | -12% | .
